# The panel holds about 83,000 compounds, 20% with a hit somewhere; the sample as a whole holds those more often.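 Step 1: grow cells in 96-well plates. Step 2: add test compound at a single concentration. Step 3: incubate 48 h. Step 4: record percent growth.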 Values without a mark were called inactive. Calls of active or inactive are those of the source. How the source made its calls: active means growth percent below 10; inactive means the rest.
# Legend:
# Assay in all cases: NCI-60 one-dose screen, 48 h (100 = growth as untreated, 0 = no growth, -100 = all killed)
# Details in all cases: 10 µM unless noted
# [1] = system: NCI-H23 lung
# [2] = system: NCI-H322M lung
# [3] = system: HOP-62 NSCLC
# [4] = system: NCI-H460 lung
# [5] = system: HOP-92 NSCLC
# [6] = system: NCI-H522 lung
# [7] = system: A549/ATCC NSCLC
# [8] = system: 786-0 renal
# [9] = system: COLO 205 colon
# [10] = system: DU-145 prostate
# [11] = system: K-562 leukemia
# [12] = system: MALME-3M melanoma
# [13] = system: MDA-MB-231 breast
# [14] = system: RXF 393 renal
# [15] = system: SF-268 CNS
# [16] = system: SF-295 CNS
# [17] = system: SF-539 CNS
# [18] = system: UACC-257 melanoma
# [19] = system: M14 melanoma
SMILES,growth [1],growth [2],growth [3],growth [4],growth [5],growth [6],growth [7],growth [8],growth [9],growth [10],growth [11],growth [12],growth [13],growth [14],growth [15],growth [16],growth [17],growth [18],growth [19]
CC(C)CN1CC(C(=O)Nc2ccc3c(c2)-c2ccccc2C3)CC1=O (stereo unspecified),81% [50 µM],69.6% [50 µM],50.7% [50 µM],81.8% [50 µM],58.5% [50 µM],51.3% [50 µM],78.7% [50 µM],70.7% [50 µM],87.7% [50 µM],80% [50 µM],64.7% [50 µM],58.7% [50 µM],55.9% [50 µM],79.7% [50 µM],60.8% [50 µM],76.1% [50 µM],72% [50 µM],39.9% [50 µM],77.4% [50 µM]
Cc1ccc2[nH]c(-c3ccc(S(C)(=O)=O)cc3)c(/C=N/N=C(N)N)c2c1,76.4%,79%,58.3%,37.9%,59.9%,-7.31% (active),46.2%,44.9%,49%,48%,26.3%,52.4%,67.6%,66.8%,62.1%,43.2%,59.5%,43.1%,32.5%
O=C(O)CCCn1c(SCc2c(Cl)cccc2Cl)nc2ccsc2c1=O,33.6%,48.3%,–,10.2%,24.5%,-3.68% (active),34.4%,23.9%,3.82% (active),3.54% (active),9.27% (active),47.7%,42%,-27.9% (active),39.5%,14.6%,-20.1% (active),68.4%,-11.1% (active)
CC(C)CSc1oc(-c2ccccc2)nc1S(=O)(=O)c1ccccc1,83.4%,99%,–,97.2%,45.8%,70.8%,79.8%,87%,109%,99.3%,92.4%,95.6%,89.4%,82.6%,87.3%,84.3%,101%,92.2%,98.3%
N#Cc1c(N2CCOCC2)nc(=S)[nH]c1-c1ccccc1,87.6%,76.4%,51.3%,68.9%,-7.41% (active),59.6%,85.6%,82.9%,77.3%,87.6%,93.4%,-3.74% (active),73.1%,70.8%,87.3%,54.5%,91.3%,91.8%,80.2%
CCCCN1C(=O)/C(=c2\sc3n(c2=O)NC2C(N=3)N(CC)C(=O)N2CC)c2ccccc21 (stereo unspecified),46.9%,69.9%,71.7%,35.3%,60%,21.4%,36.6%,53.6%,24.9%,20.6%,14.6%,57.6%,34.6%,-0.314% (active),48.6%,69.7%,13.5%,31%,25.3%
COc1ccc2nc(Cl)c(/C=C/C(=O)c3ccc(NC(=O)CSc4nnc(-c5ccc(Cl)c(Cl)c5)n4-c4ccccc4)cc3)cc2c1,96.5%,93.6%,83.2%,97.7%,67.8%,74.1%,69.7%,92.3%,101%,98.2%,87.2%,92.3%,89.3%,91.8%,89.1%,94%,105%,81.1%,91.7%
NC(=S)N/N=C/c1cn(-c2ccccc2)nc1-c1cc2ccccc2oc1=O,78.2%,89.2%,72.3%,21%,79.7%,36.5%,46.4%,62.4%,46.4%,85.3%,17.1%,48.8%,34.3%,78%,66.1%,48.1%,57.2%,71.5%,22.1%
O=C1CCCc2nc3sc4c(=O)n(-c5ccccc5Cl)nnc4c3cc21,101%,101%,94.3%,100%,94.9%,74.5%,80%,86.6%,105%,111%,102%,102%,93.6%,91.2%,103%,95.1%,103%,85.3%,106%
CCN(CC)CCNC(=O)c1ccc(-c2nc3ccc4[nH]ncc4c3c3c2CCCC3)cc1,65.3%,55.8%,57.3%,60.5%,73%,50.6%,56.1%,50.6%,63.6%,53.5%,30%,79.1%,59.6%,36.4%,58.6%,80.2%,61.2%,96.7%,52.9%
CCN(CC)c1ccc(/C=N/NC(=O)c2ccc(Nc3ccnc(C(F)(F)F)c3)cc2)c(O)c1,31%,15.3%,25.6%,-4.66% (active),42.4%,49.7%,33.4%,-16.2% (active),-18% (active),30.6%,87.2%,14.4%,24.4%,-0.93% (active),18.5%,7.62% (active),-46.4% (active),49%,19.3%
CCN(CC)CCOc1ccc(Nc2ncc3cc(-c4ccc(O)cc4)c(=O)n(C)c3n2)cc1,69.8%,47.7%,49.9%,78.9%,76.6%,27.3%,49%,-76.5% (active),38.4%,85.5%,-53.5% (active),-43.8% (active),43.1%,-5.94% (active),45%,98.5%,-1.13% (active),66.6%,57.5%
